Experimental findings from PubChem BioAssay are described below.

Where “and” joins values, the source holds several entries; their conditions need not be identical. Identical values can stand only once. For part of these data: Results with a measured potency or affinity are listed apart. Calls of active or inactive are those of the source. Unless noted, no rule for the calls is given here.

As usually defined, the inhibition is the relative decrease from the control value, in per cent.

Assay [1] is described as follows: blockers of polyQ-driven CASP3 activation – cell-based (AID 1583). Particulars: polyglutamine-induced caspase-3 activation, cell assay; stronger effect = higher value;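 tested at 10 µM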.
The nature of assay [2]: yeast 75Q aggregation reduction – 75Q-TubU reporter (AID 1593). Conditions: Yeast 75Q polyglutamine aggregation reporter.
The nature of assay [3]: restoration of touch response, mutant HTT neurons – whole organism, C. elegans mechanosensory neurons, N-terminal huntingtin (AID 1599). Particulars: C. elegans polyQ-huntingtin mechanosensory neurons, stronger effect = higher value.
The nature of assay [4]: blockers of cytochrome c efflux from mitochondria – biochemical, purified mitochondria (AID 1603).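 Also: mouse liver mitochondria challenged with calcium chloride; signal normalized to the plate average as 100%.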 Particulars: stronger effect = lower value.
The nature of assay [5]: polyglutamine aggregate formation blockers (AID 1604). Particulars: polyglutamine-induced protein aggregation inhibition assay; stronger effect = higher value; tested at 2.5 µM.
Assay [6] in a line: glutamate transport activators, MN-1 cells, MN-1 cell line (AID 1612).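 Also: tested at 1 µM final; 0% = mean of DMSO vehicle wells on each plate; positive means more glutamate uptake than control and negative means less.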 Conditions: MN-1 motor neuron cells, stronger effect = higher value.
A short description of assay [7]: 75Q-TubH aggregate inhibition, S. cerevisiae, yeast (AID 1616). Particulars: S. cerevisiae 75Q-TubH polyglutamine aggregation suppression; stronger effect = higher value.
A short description of assay [8]: signal quenchers or enhancers, Cy5 substrate/SSB – biochemical, NIH Clinical Collection, E. coli SSB, artefact control for HCV NS3 helicase inhibitor project (AID 743268). Conditions: Cy5-oligo bound E. coli SSB, fluorescence interference.
The test system of assay [9] is Hepatitis C virus NS3 helicase. Kind of assay: blockers of NS3h binding to DNA – biochemical, fluorescence polarization, NIH Clinical Collection, primary screen (AID 743270). Particulars: NS3 helicase binding to Cy5-dT15 DNA, stronger effect = higher value, concentration not given here. (Polarisation of emitted light reports the rotation of a fluorescent probe.)
Assay [10] concerns the target Single-stranded DNA-binding protein (Escherichia coli (strain K12)) (UniProt P0AGE0). Kind of assay: SSB-ssDNA binding inhibitors – biochemical, fluorescence polarization, NIH Clinical Collection, counter-screen for HCV NS3 helicase inhibitor project (AID 743271; in the data active = inhibition above about 28%). Particulars: E. coli SSB-DNA binding, stronger effect = higher value, concentration not given here.
Assay [11] is described as follows: compounds distorting NS3 helicase fluorescence signal – biochemical, NIH Clinical Collection, artefact control for HCV NS3 helicase inhibitor project (AID 743272).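 Also: HCV NS3 helicase with a Cy5 labelled single stranded DNA probe.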 Particulars: fluorescence interference counterscreen, HCV NS3 helicase assay; stronger effect = lower value.
Assay [12] in a line: modulation of C. elegans fzo-1 (AID 1259413).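 Also: fzo-1 mutant C. elegans worms in liquid wells.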 Conditions: C. elegans fzo-1 modulator screen, mean read-out; stronger effect = higher value.
For assay [13], the target named is Mitogen-activated protein kinase 7 (Homo sapiens) (UniProt Q13164). Kind of assay: Gal4-ERK5 driven luciferase induction – cell-based, HTS, primary screen (AID 1508626;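 active = luciferase signal above three times the same-plate solvent-only control wells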;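 also: luciferase driven by Gal4-ERK5 fusion binding five Gal4 sites before minimal TATA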). Conditions: HeLa Gal4-ERK5 transactivation, 18 h, at 5 µM, stronger effect = higher value.
Mitogen-activated protein kinase 7 (Homo sapiens), sequence (Q13164 whole entry, looked up, the tested form may be a part): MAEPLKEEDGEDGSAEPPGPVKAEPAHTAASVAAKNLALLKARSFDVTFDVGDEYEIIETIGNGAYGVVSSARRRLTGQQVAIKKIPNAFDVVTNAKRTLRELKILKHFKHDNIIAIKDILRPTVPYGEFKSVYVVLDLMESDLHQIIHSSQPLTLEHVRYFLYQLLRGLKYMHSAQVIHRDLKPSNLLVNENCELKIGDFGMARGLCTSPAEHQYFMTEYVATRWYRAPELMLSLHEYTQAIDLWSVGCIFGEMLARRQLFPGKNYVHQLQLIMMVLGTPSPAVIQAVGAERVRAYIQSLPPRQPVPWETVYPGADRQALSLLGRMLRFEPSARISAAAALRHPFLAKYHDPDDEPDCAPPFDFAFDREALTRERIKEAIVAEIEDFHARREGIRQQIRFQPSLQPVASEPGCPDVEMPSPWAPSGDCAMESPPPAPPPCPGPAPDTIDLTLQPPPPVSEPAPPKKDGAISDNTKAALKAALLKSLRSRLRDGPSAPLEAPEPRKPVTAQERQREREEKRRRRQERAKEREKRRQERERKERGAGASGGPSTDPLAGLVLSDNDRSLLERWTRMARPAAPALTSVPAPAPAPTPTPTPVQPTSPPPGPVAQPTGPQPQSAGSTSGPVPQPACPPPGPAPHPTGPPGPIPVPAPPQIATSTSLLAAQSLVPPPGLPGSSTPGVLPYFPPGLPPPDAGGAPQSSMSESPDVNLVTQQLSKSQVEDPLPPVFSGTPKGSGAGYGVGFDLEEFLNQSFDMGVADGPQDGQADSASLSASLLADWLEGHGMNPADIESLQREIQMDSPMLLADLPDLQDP
The nature of assay [14]: galactose survival enhancers in mitochondrial complex I cybrids – cell-based, galactose medium, ATP luminescence, primary screen (AID 1645843;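 active = z-score of at least 1.8 in each of two replicates, scored against plate mean and spread of sample wells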;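 also: positive z means more ATP and so rescue of galactose-driven cybrid death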). Particulars: complex I mutant cybrid cells, 72 h, stronger effect = higher value.
Assay [15] concerns R275C/beta1. Kind of assay: BK channel mutant inhibitors and activators – cell-based, U2OS BacMam, thallium flux, beta subunits, selectivity assay, profiling panel (AID 1259406;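 active = thallium flux through the channel raised or lowered by more than 3 SD from vehicle-only wells, actives on both sides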;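 also: initial slope of Thallos dye fluorescence rise after thallium is added; log ratio against the mean of 0.3% DMSO vehicle wells on the same plate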). Conditions: U2OS BacMam BK variants, at 30 µM.
Assay [16] concerns R275C/beta2Delta. Described as above. Conditions: U2OS BacMam BK variants, at 30 µM.
Assay [17] has as its system R275C/beta4. The description is as above. Particulars: U2OS BacMam BK variants, at 30 µM.
The subject of assay [18] is R275C/Slo1WT/beta2. Described as above. Particulars: U2OS BacMam BK variants, at 30 µM.
Assay [19] is described as follows: compounds altering viability of human ES cells (AID 493140).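 Also: cells exposed to compounds for four days before counting.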 Particulars: human embryonic stem cell survival screen; stronger effect = higher value.
A short description of assay [20]: growth inhibition, single agents and combos, ICB984, cell-based, cisplatin or BGB combos, synergistic combos for chromothripsis tumors (AID 1671451).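 Also: cells exposed for 96 hours before readout; 0% = vehicle DMSO and 100% = killing by high DMSO.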 Particulars: ICB984 medulloblastoma cells, drug combinations, stronger effect = higher value.

`COC1=CC(=O)C[C@@H](C)[C@]12Oc1c(Cl)c(OC)cc(OC)c1C2=O`: the results for the inhibition in assay [1], in assay [9] and in assay [10] were 4.47%, -4.09% (inactive) and -3.53% (inactive), respectively. In addition, the score in [2] was determined as 1. In addition, in assay [3], the rescue above control is -5.31. Besides, in assay [4], the cytochrome c release ratio is 1.14. In [5], the inhibition of aggregation worked out at 56.8%. The glutamate uptake change in [6] is -9%. Further, the aggregation suppression score in assay [7] was 1.07. The fluorescence ratio in assay [8] and in [11] was 1 (inactive) in each case. In addition, the mean signal in assay [12] was 231 (inactive). Also, the luciferase signal in [13] was 104 AU (inactive). Further, in [14], the z-score is 1.05 (inactive). The log fold change Tl+ flux in [15] is 0.0145 (inactive); in assay [16], -0.00445 (inactive); in assay [17], -0.0288 (inactive); in assay [18], 0.00636 (inactive).
As to `C/C=C/C(=O)N(CC)c1ccccc1C`, the survival in assay [19] was 6.17 (inactive). Also, the fluorescence ratio in assay [8] was 1.05 (inactive); in assay [11], 1.02 (inactive). The inhibition was -2.77% (inactive) in assay [9] and -2.41% (inactive) in assay [10]. The mean signal in assay [12] was 254 (inactive). In addition, the luciferase signal in assay [13] is 64 AU (inactive). The z-score in assay [14] is -0.06 (inactive). Moreover, the log fold change Tl+ flux in [15] was -0.0206 (inactive); in assay [16] it was 0.013 (inactive); in assay [17], -0.00282 (inactive); in assay [18], 0.00262 (inactive).
Turning to `Cn1cnc([N+](=O)[O-])c1Sc1ncnc2nc[nH]c12`, the inhibition is 18.4% in assay [1]; -3.18% (inactive) in assay [9]; -2.76% (inactive) in assay [10]; -7.33% and 0.138% in assay [20] (BGB IC20 combo, at 0.005 µM); -44% and -68.5% in assay [20] (BGB IC40 combo, at 0.005 µM); -15.3% and -11.2% in assay [20] (BGB IC40 combo, at 0.05 µM). Also, the inhibition is -19.6% (inactive) and -22.9% (inactive) in assay [20] (at 0.5 µM); -15.3% and -15.6% in assay [20] (cisplatin combo, at 0.05 µM); -29.3% and -25.2% in assay [20] (cisplatin combo, at 0.5 µM); -23% and 1.4% in [20] (cisplatin combo, at 5 µM); -20.7% and -15.2% in [20] (measured here: 5 uM single agent, at 5 µM). The compound further gave a score in assay [2] of 0.86. In assay [3], this compound returned a rescue above control of -3.67. Besides, the cytochrome c release ratio in assay [4] was found to be 0.54. The inhibition of aggregation in [5] came to 83.1%. For the same compound, in assay [6], the glutamate uptake change was -23.5%. In addition, the aggregation suppression score in assay [7] was determined as 1.11. Further, in assay [19], the survival was 7.25 (inactive). The values for the fluorescence ratio in assay [8] and in assay [11] were 1.03 (inactive) and 0.99 (inactive), respectively. For the same compound, the mean signal in [12] was 260 (inactive). The luciferase signal in assay [13] was 408 AU (active). Also, in assay [14], the z-score is -0.21 (inactive) and -1.11 (inactive). Moreover, the log fold change Tl+ flux was 0.0023 (inactive) in [15], -0.053 (inactive) in assay [16], -0.0246 (inactive) in assay [17] and 0.0598 (inactive) in assay [18].
For `Cc1cn([C@H]2C[C@H](N=[N+]=[N-])[C@@H](CO)O2)c(=O)[nH]c1=O`, the inhibition in [1] is -8.49%; in [9], -3.18% (inactive); in assay [10], -2.76% (inactive). In [2], this compound registered a score of 1.46. For the same compound, the rescue above control in assay [3] worked out at 1.62. Also, the cytochrome c release ratio in assay [4] worked out at 1.1. This compound also had an inhibition of aggregation in assay [5] of 48.1%. For the same compound, in assay [6], the glutamate uptake change was -23.5%. Moreover, the aggregation suppression score in [7] came out at 1.12. The fluorescence ratio in assay [8] is 1.05 (inactive); in [11], 1.04 (inactive). For the same compound, the mean signal in assay [12] was 236 (inactive). Moreover, in [13], the luciferase signal is 44 AU (inactive). In addition, the z-score in assay [14] was 0.4 (inactive) and 0.685 (inactive). Moreover, the log fold change Tl+ flux in assay [15] is -0.0324 (inactive); in [16] it was 0.0219 (inactive); in [17], 0.00485 (inactive); in [18], 0.022 (inactive).
